Only a selection was taken, and hits are over-represented in it overall.
RECQ1 helicase – qHTS Assay for Inhibitors of RecQ-Like Dna Helicase 1 (RECQ1). ATP-dependent DNA helicase Q1 (Homo sapiens), P46063. RECQ1 DNA unwinding, red fluorescence kinetic read. Potency, µM (titrated, usually from 57.3 µM), for the others: top-dose activity, negative = inhibition, most hits filed as inhibitors. 240,000 tested, 0.54% active;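 also: plate controls were vehicle for no effect and no enzyme for full effect; nearly all actives have a fitted effect of over 30% in size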
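50 nM RECQ1T1 preincubated 15 min with compound in Tris pH 8.0 buffer with MgCl2, DTT, Tween-20 and 2.5 ug/ml poly(dI-dC); started with 200 nM TAMRA/BHQ-2 forked duplex and 2 mM ATP. Unwinding read as fluorescence (525/598 nm), two reads 2 h apart.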
APE1 inh-1 – qHTS Assay for Inhibitors of the Human Apurinic/apyrimidinic Endonuclease 1 (APE1); AID 2517, 2012; recombinant APE1, TAMRA/BHQ-2 abasic DNA cleavage fluorescence; DNA repair nuclease/redox regulator APEX1 (Homo sapiens), P27695; Potency, µM (highest dose often 65.8 µM), for inactives: at the top dose activity change, negative = inhibition, usual class: inhibitors; 350,000 tested, 0.35% active;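 also: plate controls were vehicle for no effect and reference inhibitor for full effect; nearly all actives have a fitted effect of over 55% in size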
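Step 1: APE1 (0.75 nM) with compound, 15 min RT. Step 2: add 50 nM fluorophore/quencher THF duplex. Step 3: three fluorescence reads 60 s apart (525/598 nm); read 3 minus read 1 = reaction progress.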
BLM inh – qHTS Assay for Inhibitors of Bloom's syndrome helicase (BLM). recombinant BLM DNA unwinding, fluorescence dequenching. Potency, µM (series often up to 56.1 µM), for inactives: at the top dose activity change, negative = inhibition, most hits filed as inhibitors. AID 2528, 2010. 350,000 tested, 0.2% active. RecQ-like DNA helicase BLM (Homo sapiens), P54132;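 also: plate controls were vehicle for no effect and no enzyme for full effect; nearly all actives have a fitted effect of over 35% in size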
JMJD2E inh – qHTS Assay for Inhibitors of Human Jumonji Domain Containing 2E (JMJD2E) | Lysine-specific demethylase 4E (Homo sapiens), B2RXH2 | JMJD2E catalytic domain, FDH-coupled NADH fluorescence (FDH is formaldehyde dehydrogenase) | Potency, µM (top dose mostly 57.1 µM), for the others: at the highest dose activity change, negative = inhibition, usual class: inhibitors | 230,000 tested, 1.6% active | AID 2147, 2009; active = well fitted inhibition curve with a large enough effect, not every such curve was filed as active; inconclusive = small, poorly fitted or top-dose-only effect, or another doubt; inactive = no such curve, though single readings can be large or run the other way;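 also: 0% = wells with enzyme and -100% = buffer wells without enzyme; nearly all actives have a fitted effect of over 50% in size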
Target sequence (B2RXH2 1-337 limits assumed): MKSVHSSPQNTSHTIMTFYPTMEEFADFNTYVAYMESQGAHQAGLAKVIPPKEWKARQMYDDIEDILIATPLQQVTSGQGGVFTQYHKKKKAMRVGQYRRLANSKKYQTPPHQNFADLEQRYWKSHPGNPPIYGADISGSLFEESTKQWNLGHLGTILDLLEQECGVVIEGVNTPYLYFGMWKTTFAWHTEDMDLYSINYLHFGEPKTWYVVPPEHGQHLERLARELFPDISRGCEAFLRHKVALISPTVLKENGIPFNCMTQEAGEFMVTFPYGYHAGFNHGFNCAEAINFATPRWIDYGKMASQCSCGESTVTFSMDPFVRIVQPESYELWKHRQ
L3MBTL1 inh – qHTS Assay for the Inhibitors of L3MBTL1; 230,000 tested, 0.66% active; AlphaScreen L3MBTL1–H3K9me1 peptide binding; Potency, µM (titrated, usually from 57.1 µM), inactives show top-dose activity, negative = inhibition, most hits filed as inhibitors; also: nearly all actives have a fitted effect of over 60% in size
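First, the protein-peptide complex forms for 30 min at room temperature (L3MBTL1 50 nM, biotinylated H3K9me1 peptide 75 nM). Next, compounds are pin-transferred and incubated 30 min. Finally, AlphaScreen beads are added and read after 30 min.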
APE1 dye cs – Counterscreen for APE1 Inhibitors: Fluorescent Dye Displacement Assay; shares compounds with APE1 inh-1; DNA fluorescent dye displacement counterscreen, fluorescence; Potency, µM (top dose mostly 28.5 µM), inactives show top-dose activity change, negative = inhibition, most hits filed as inhibitors; 480 tested, 7% active; AID 2564, 2010;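 also: loss of thiazole orange fluorescence as the dye is displaced from duplex DNA; 0% = ThO with dsDNA and no compound and -100% = ThO without dsDNA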
Endo IV inh – Counterscreen for APE1 Inhibitors: qHTS Assay for Inhibitors of Endonuclease IV; shares compounds with APE1 inh-1; E. coli Endo IV, fluorogenic AP-site DNA cleavage; Potency, µM (highest dose often 27.1 µM), for the others: top-dose activity change, negative = inhibition, most hits filed as inhibitors; 560 tested, 4% active; AID 2565, 2010;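 also: plate controls were uninhibited enzyme wells for no effect and no enzyme buffer wells for full effect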
APE1 inh-2 – Confirmation qHTS Assay for Inhibitors of the Human Apurinic/apyrimidinic Endonuclease 1 (APE1); purified APE1, fluorogenic abasic-site DNA cleavage; AID 2572, 2010; 750 tested, 44% active; Potency, µM (series often up to 57.1 µM), for the others: top-dose activity change, negative = inhibition, hits mostly inhibitors; shares compounds with APE1 inh-1; also: nearly all actives have a fitted effect of over 30% in size
APE1 FP inh – qHTS FP-Based Assay for Inhibitors of the Human Apurinic/apyrimidinic Endonuclease 1 (APE1) | shares compounds with APE1 inh-1 | APE1 binding to TAMRA-labelled double-stranded DNA, fluorescence polarization displacement | Potency, µM (titrated, usually from 28.5 µM), inactives show at the top dose activity, negative = inhibition, hits mostly inhibitors | 480 tested, 7% active
Numbers without * were called inactive; i = inactive; ? = inconclusive; . = no result shown; ! = not confirmed by another sample; [ ] = dose if it differs, or a comment. Unless noted, calls follow the shape of the dose curve; as a rule, active = well fitted curve in the direction sought with a large enough effect; inconclusive = small, poorly fitted or top-dose-only effect, or another doubt; inactive = no such curve, though single readings can be large; an effect the other way counts as inactive or inconclusive. Unless noted, % is scaled to controls: 0 for no effect and ±100 for the full control effect; potency is read from the fitted curve at half-maximal effect.

SMILES | RECQ1 helicase | APE1 inh-1 | BLM inh | JMJD2E inh | L3MBTL1 inh | Endo IV inh | APE1 inh-2 | others
CC(C)NS(=O)(=O)c1ccc(OCC(=O)Nc2ccc(F)cc2)cc1 | -8% | ? | -1% | -3% | . | . | .
CC1=N/C(=C/c2ccco2)C(=O)O1 | ? | 25µM* | 2% | ? | . | 9% | 35µM* | APE1 dye cs=-6%;APE1 FP inh=-19%
CCCCCCC/C=C\CCCCCCCCC(=O)O | ? | 0% | . | 0% | . | -22%[57.1 µM] | -67%
COC(=O)CC1Oc2cc3oc4c(c3cc2O1)C(=O)CC(C)(C)C4 (centres undefined) | -6% | 10% | 2% | -16% | . | . | .
O=C(COC(=O)c1cc2c(s1)CCCC2)Nc1ccc(Cl)cn1 | -4% | 3% | -2% | 2% | -1% | . | .
COc1ccc(C(CC(=O)N2CCCCC2)c2c(OC)cc(OC)c3c(-c4ccccc4)cc(=O)oc23)cc1 (centres undefined) | ? | 25µM* | -27% | ? | . | ? | 7.9µM* | APE1 dye cs=13%;APE1 FP inh=14µM*
CC1CC(=O)c2c(cc3c(-c4c(O)cc(O)c5c(O)c6c(cc45)OC(C)CC6=O)c(O)cc(O)c3c2O)O1 (centres undefined) | 18µM* | ? | -21% | 8.9µM* | 0.63µM* | ? | ? | APE1 dye cs=4.5µM*;APE1 FP inh=-12%
COc1ccc(-c2cn3cccnc3n2)cc1NC(=O)c1ccc(Br)o1 | ? | -6% | -1% | ? | 4% | . | -25%
Cc1ccc(NC(=O)CN2C(=O)S/C(=C\c3cccn3-c3cccc(C(=O)O)c3)C2=O)c(C)c1 | -26% | 8.9µM* | ? | ? | ? | ? | 13µM* | APE1 dye cs=207%;APE1 FP inh=16µM*
COc1cc(CCC(=O)NCc2ccc(Cl)cc2)cc(OC)c1OC | . | 3% | -1% | . | . | . | .
O=C1N/C(=C/c2cccn2-c2ccc(F)cc2)C(=O)N1Cc1ccccc1F | -4% | -2% | -2% | -6% | 0% | . | .
CCOC(=O)c1sc(NC(=O)CCN2CCCCCC2)c(C(=O)OCC)c1C | 4% | -6% | -4% | ? | 3% | . | .
C=CCn1c(COc2cccc(C)c2)nnc1SCC(=O)NC(=O)NCc1ccco1 | -20% | ? | -29% | -2% | ? | 0% | ? | APE1 dye cs=-7%;APE1 FP inh=-23%
COc1ccccc1S(=O)(=O)Cc1ccc(C(=O)N2CCOCC2)o1 | -3% | -5% | 6% | -2% | -11% | . | .
O=C1NC(=O)/C(=C/c2ccccc2Oc2ccc(Cl)cc2)S1 | -1% | -3% | -3% | -12% | 7% | . | .

High-throughput results deposited in PubChem by National Center for Advancing Translational Sciences (NCATS).
